Screening data: PubChem, National Center for Advancing Translational Sciences (NCATS)
This is a sample that favours compounds with a hit; in the whole collection about 19% have one here.
TDP1 block – blocks human tyrosyl-DNA phosphodiesterase 1. Q9NUW8. 350,000 tested, 0.28% active. Potency, µM (series often up to 130 µM), inactives show at the highest dose activity change, negative = inhibition, most hits filed as inhibitors. recombinant TDP1, AlphaScreen DNA substrate cleavage. AID 485290; note: potency is the fitted concentration of half-maximal effect; nearly all actives have a fitted effect of over 40% in size
Target sequence (Q9NUW8 whole entry, looked up): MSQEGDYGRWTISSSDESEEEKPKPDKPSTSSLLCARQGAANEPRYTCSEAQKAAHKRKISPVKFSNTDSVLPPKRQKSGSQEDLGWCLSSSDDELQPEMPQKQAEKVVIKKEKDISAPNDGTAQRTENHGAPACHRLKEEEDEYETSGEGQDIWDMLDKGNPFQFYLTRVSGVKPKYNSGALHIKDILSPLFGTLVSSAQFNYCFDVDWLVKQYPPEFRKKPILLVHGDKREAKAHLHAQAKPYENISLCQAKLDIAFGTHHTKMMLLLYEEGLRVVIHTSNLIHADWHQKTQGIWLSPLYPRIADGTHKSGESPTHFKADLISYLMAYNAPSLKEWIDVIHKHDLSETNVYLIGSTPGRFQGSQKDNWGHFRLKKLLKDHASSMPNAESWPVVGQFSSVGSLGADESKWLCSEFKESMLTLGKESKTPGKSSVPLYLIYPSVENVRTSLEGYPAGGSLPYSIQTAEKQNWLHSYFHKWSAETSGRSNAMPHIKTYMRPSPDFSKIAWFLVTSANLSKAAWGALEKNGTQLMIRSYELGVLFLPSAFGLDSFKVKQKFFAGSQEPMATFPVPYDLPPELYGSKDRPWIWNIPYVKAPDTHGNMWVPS
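Steps: enzyme plus compound, 15 min RT; add biotin/phosphotyrosine-FITC oligonucleotide (15 nM final), react 5 min; add donor/acceptor beads (10 ug/ml final), 10 min; read AlphaScreen. Tdp1 at 1 nM final.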
DT40 TDP1 no CPT – qHTS for Inhibitors of human tyrosyl-DNA phosphodiesterase 1 (TDP1): qHTS in cells in absence of CPT. DT40 Tdp1-/- hTDP1 cells, no CPT, ATP luminescence, 48 h. Potency, µM (titrated, usually from 46.2 µM), without a hit: at the highest dose activity change, negative = growth inhibition, usual class: inhibitors. 420,000 tested, 15% active; note: potency is the fitted concentration of half-maximal effect; nearly all actives have a fitted effect of over 55% in size
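Chicken DT40 Tdp1-/- cells stably complemented with human TDP1 were seeded at 400 cells/well with DMSO in place of 20 nM camptothecin. After compound pinning, cells grew at least 48 hr at 37 °C; viability read by CellTiter-Glo luminescence.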
TDP1 cell CPT – DT40-hTDP1 cell growth loss with CPT | 420,000 tested, 12% active | chicken DT40 Tdp1-/-;hTDP1 cells + 20 nM CPT, ATP luminescence, 48 h | Potency, µM (titrated, usually from 46.2 µM), without a hit: at the highest dose activity change, negative = growth inhibition, most hits filed as inhibitors | AID 686979; note: potency is the fitted concentration of half-maximal effect; nearly all actives have a fitted effect of over 55% in size
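Chicken DT40 Tdp1-/- cells stably complemented with human TDP1 were seeded at 400 cells/well in medium containing 20 nM camptothecin, exposed to pin-transferred compounds, and grown at 37 °C for at least 48 hr. Viability was read as ATP luminescence.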
ELG1 DNA repair – ELG1-dependent DNA repair inhibition; HEK293T ELG1-luciferase reporter, luminescence, 16 h; DNA damage induced by 5-fluorouridine; Potency, µM (series often up to 46.1 µM), for inactives: at the top dose activity change, negative = inhibition, hits mostly inhibitors; 330,000 tested, 2.3% active; note: potency is the fitted concentration of half-maximal effect; nearly all actives have a fitted effect of over 55% in size
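Quantitative HTS, concentration-response format. 2,000 cells/well co-treated with 5-fluorouridine and compound, 16 hr in 5% CO2 at 37 °C; ONE-Glo luminescence read after 30 min.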
IL1B secr inh – inflammasome signaling inhibition, IL-1 beta readout; THP-1 LPS/ATP IL-1B secretion, AlphaLISA, 16 h; hits give low values; activity change, % at 57.5 µM; 360,000 tested, 4.7% active; AID 743279; in the data active = activity change below about -50%; inconclusive = mostly about -30% to -49%
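THP-1 cells pretreated 1 hr with compounds (up to 57.5 uM final), then stimulated with LPS (250 ng/mL final) plus ATP (1.25 mM final); secreted IL-1B measured by AlphaLISA after 16 hr, decreased signal indicating inhibition.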
Giardia kill – kills Giardia lamblia | activity change, % at 7.66 µM, hits read low | 340,000 tested, 0.15% active | Giardia lamblia trophozoite viability; in the data active = activity change below about -80%; inconclusive = between about -30% and that limit;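 note: parasites exposed to compound for two days anaerobically before the ATP read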
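Media and compound were dispensed first, then trophozoites at 100 cells/well; plates sat 48 hrs at 37 deg C without oxygen before ATP luminescence reagent was added and read after 15-30 min at room temperature.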
* = called active by the depositor; ? = inconclusive; . = not tested or not shown. Unless noted, calls come from the whole dose curve; as a rule, active = well fitted curve in the direction sought with a large enough effect; inconclusive = small, poorly fitted or top-dose-only effect, or another doubt; inactive = no such curve, though single readings can be large; an effect the other way counts as inactive or inconclusive. % is set by controls: 0 for no effect and ±100 for the full control effect.

SMILES	TDP1 block	DT40 TDP1 no CPT	TDP1 cell CPT	ELG1 DNA repair	IL1B secr inh	Giardia kill
CCN(CC)C(=O)Oc1c(Cl)cc(Cl)c2cccnc12	0%	?	18%	-9%	-1	12
CCOC(=O)/C(C#N)=C1\C(=O)N(Cc2ccccc2)c2ccccc21	.	9.2µM*	9.2µM*	?	-5	-3
CCc1nc(SCC(=O)N2CCCCC2)c2c(=O)n(C)c(=O)n(C)c2n1	5%	-13%	-11%	-10%	6	25
O=C1CSC(=NC2CCCCC2)N1	5%	18µM*	23µM*	-10%	-96*	-1
Cc1ccc(C(O)c2ncc(-c3ccc(C(F)(F)F)cc3)[nH]2)cc1F (stereo not given)	.	21µM*	?	.	-23	.
CC(C)Oc1ccc(Br)cc1/C=N\NC(N)=S	-1%	16µM*	?	-13%	-27	-7
COc1ccccc1C(CC(N)=O)c1ccco1 (stereo not given)	-2%	-13%	-11%	1%	0	-11
CC(C)(CO)Nc1nc(Cl)nc(NC2CCCCC2)n1	.	?	-5%	26%	12	-29
COCCNC(=S)N(CCc1c(C)[nH]c2ccc(F)cc12)Cc1ccc(C)cc1	.	18µM*	?	?	-73*	10
COc1ccc2ccc3cccc[n+]3c2c1	.	-5%	5%	.	-8	1
CCOC(=O)C1CCC(CN(Cc2ccc(Cl)cc2)S(=O)(=O)c2ccc(Br)cc2)CC1 (stereo not given)	8%	?	?	.	.	.
O=C(NCc1cccc(Cl)c1)c1ccc(CS(=O)Cc2ccc(Cl)cc2)o1 (stereo not given)	2%	-3%	?	13µM*	-74*	-15
COc1cccc(/C=C/C(=O)OCC(=O)NC2CC2)c1OC	1%	7%	7%	17%	7	-16
C=CCn1c(COc2ccccc2F)nnc1SCC(=O)Nc1cc2oc3ccccc3c2cc1OC	5%	?	?	-19%	-22	-2
CCn1c(=O)c2sccc2n2c(CCCC(=O)N3CCN(c4cc(C)ccc4C)CC3)nnc12	0%	6.5µM*	6.5µM*	.	.	.
C=CCN1C(=O)/C(=C\c2ccc(OC(=O)c3ccco3)c(OC)c2)SC1=S	6%	?	-12%	18%	3	-4
CCC/C=C/c1ccc(CN2C(CC(C)C)C(=O)N(Cc3cn(CCOCOC)nn3)CCS2(=O)=O)cc1 (stereo not given)	.	-27%	-15%	.	-14	.
Nc1cccnc1S(=O)(=O)c1ccccc1	.	18%	-12%	6%	16	15
CCOc1ccccc1CNC(=O)c1cnc2sc(N3CCCC3)nn2c1=O	6%	16µM*	15µM*	.	.	.
CC(C)c1ccc(S(=O)(=O)c2nnn3c2nc(N2CCOCC2)c2sccc23)cc1	8%	?	?	.	.	.
Cc1sc2ncn(CC(=O)Nc3ccc(C(C)C)cc3)c(=O)c2c1S(=O)(=O)N1CCN(c2ncccn2)CC1	3%	?	?	.	.	.
O=C1CN(C(=O)CSc2nc3ccccc3n2CCc2ccccc2)c2ccccc2N1	4%	23µM*	?	?	-30	-12
Cc1cccc(OCCCN2C(=O)C(=O)c3cc(C)ccc32)c1	10%	0.92µM*	1.6µM*	0%	4	-23
COc1ccc(CC(=O)NC2CC(=O)N(c3cccc(F)c3)C2)cc1 (stereo not given)	0%	-16%	7%	.	.	.
O=C(NC1CCCCCC1)C1CCN(C(=O)N2CCOc3ccc(Cl)cc32)CC1	8%	?	26µM*	.	.	.
SMILES	TDP1 block	DT40 TDP1 no CPT	TDP1 cell CPT	ELG1 DNA repair	IL1B secr inh	Giardia kill
O=C(NCc1cccc(Cl)c1)c1cc(COc2ccc3ncccc3c2)on1	0%	21µM*	16µM*	?	?	-12
CCc1ccc(C(=O)CSc2nc3ccccc3c(=O)[nH]2)cc1	2%	1.6µM*	1.5µM*	?	51	9
CC(=O)Nc1ccc(S(=O)(=O)N2CCSc3ccccc32)cc1	3%	3.7µM*	4.1µM*	?	25	17
CCn1c(=NC(=O)c2ccc(S(=O)(=O)N3CCCCC3)cc2)sc2cccc(OC)c21	-1%	1.5µM*	2.6µM*	.	.	.
CC(C)c1ccc(CN2CCSCC2)cc1	.	-15%	2%	-2%	0	19
O=C(Nc1ccc(F)cc1)C(CCc1ccccc1)N1CCN(c2cccc(C(F)(F)F)n2)CC1 (stereo not given)	.	?	18µM*	.	0	.
Cc1cccc(NC(=O)c2ccc(S(=O)(=O)N3CCCCCC3)cc2)n1	-3%	13µM*	-4%	?	-70*	0
CCCSc1nnc(NC(=O)Nc2ccccc2)s1	3%	16µM*	?	?	0	-7
O=C(/C=C/c1ccco1)Nc1ccccc1C(=O)Nc1cccc(C(=O)O)c1	.	2%	13%	?	22	-11
Cc1ccc(NC2=C(C(=O)c3ccccc3)N(C)S(=O)(=O)c3ccccc32)cc1	10%	26µM*	29µM*	-25%	-22	11
O=C(Oc1cccc(F)c1)c1ccc2c(=O)n3c(nc2c1)CCC3	-7%	-13%	-12%	8%	-5	9
COc1cc(OC)c(NC(=O)Cc2c(C(=O)O)c(C)cn2C)cc1Cl	8%	4%	-3%	.	.	.
c1ccc2c(c1)[nH]c1c(N3CCN(C4CCCCC4)CC3)ncnc12	-1%	15µM*	?	-10%	7	-4
O=C(CN1CCOCC1)N1CCc2ccccc2C(c2ccccc2)C1 (stereo not given)	8%	?	-21%	-8%	10	-17
COc1ccc(NC(=O)CCS(=O)(=O)c2ccc3c(c2)CCN3C(C)=O)cc1	-1%	0%	-1%	13%	0	7
COc1ccc(-c2ccc(OC)c(C3C4C=CCCC4(C)C(=O)N3Cc3ccccc3)c2)cc1 (stereo not given)	9%	.	.	.	.	10
C[C@H](CO)N1C[C@H](C)[C@H](CN(C)C(=O)c2ccccc2)Oc2cc(Br)ccc2S1(=O)=O	.	3%	5%	.	11	.
O=C(c1ccc2c(c1)N(Cc1c(F)cccc1Cl)C(=O)c1ccccc1S2)N1CCCC1	5%	23µM*	?	.	.	.
